Measurements: ChEMBL document CHEMBL3988442, “University of Dundee, Small-Polar-MMV Screening Library” (2021)
For part of these data: Potency and affinity values are given separately.

Experiments:
Parameters in all cases: scale not given: direction of the effect not stated beside the values
[1] = biological target: Protein translocase subunit SecA (Escherichia coli (strain K12)) (UniProt P10408); test: Assay to Identify E. coli SecA ATPase Inhibitors; format: functional; settings: 30 µM
[2] = biological target: T1, Ubiquitin-activating enzyme e1, putative (Leishmania donovani (strain BPK282A1)) (UniProt E9BSI1); test: Leishmania donovani Ubiquitin Activating Enzyme (LdE1); format: functional; settings: 30 µM
T1 sequence (whole entry): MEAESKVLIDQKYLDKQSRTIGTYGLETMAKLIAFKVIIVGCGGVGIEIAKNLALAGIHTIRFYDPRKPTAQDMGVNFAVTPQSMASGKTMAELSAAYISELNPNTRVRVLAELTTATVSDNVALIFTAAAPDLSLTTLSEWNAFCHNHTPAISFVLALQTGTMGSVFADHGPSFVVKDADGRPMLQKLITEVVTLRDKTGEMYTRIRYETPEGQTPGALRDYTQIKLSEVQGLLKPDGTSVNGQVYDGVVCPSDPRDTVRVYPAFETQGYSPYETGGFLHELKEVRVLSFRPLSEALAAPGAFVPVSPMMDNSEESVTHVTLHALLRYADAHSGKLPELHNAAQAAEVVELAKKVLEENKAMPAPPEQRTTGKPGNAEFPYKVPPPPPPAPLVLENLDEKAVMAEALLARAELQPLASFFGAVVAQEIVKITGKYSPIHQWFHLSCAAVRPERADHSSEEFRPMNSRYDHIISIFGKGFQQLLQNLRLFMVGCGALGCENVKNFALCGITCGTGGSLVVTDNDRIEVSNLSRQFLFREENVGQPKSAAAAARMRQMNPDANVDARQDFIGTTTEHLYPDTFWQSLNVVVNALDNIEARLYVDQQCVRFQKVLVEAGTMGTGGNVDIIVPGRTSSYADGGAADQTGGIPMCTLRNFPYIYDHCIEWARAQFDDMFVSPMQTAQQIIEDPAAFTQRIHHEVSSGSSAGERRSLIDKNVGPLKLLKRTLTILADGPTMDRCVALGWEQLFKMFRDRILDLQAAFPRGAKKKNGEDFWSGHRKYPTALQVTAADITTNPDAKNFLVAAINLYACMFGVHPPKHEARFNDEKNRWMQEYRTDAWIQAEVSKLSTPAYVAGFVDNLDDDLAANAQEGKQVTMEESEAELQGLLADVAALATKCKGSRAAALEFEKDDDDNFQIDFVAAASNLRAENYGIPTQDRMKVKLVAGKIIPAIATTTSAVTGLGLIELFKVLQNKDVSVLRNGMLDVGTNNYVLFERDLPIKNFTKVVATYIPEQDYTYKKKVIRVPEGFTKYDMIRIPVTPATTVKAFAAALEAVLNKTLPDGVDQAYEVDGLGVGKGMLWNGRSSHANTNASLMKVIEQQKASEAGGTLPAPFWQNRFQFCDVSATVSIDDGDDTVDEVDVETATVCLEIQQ

[3] = biological target: T2, Aspartate--tRNA(Asp/Asn) ligase (Mycobacterium tuberculosis (strain ATCC 25618 / H37Rv)) (UniProt P9WFW3); test: Assay for Asp RNA synthetase-1 from Mycobacterium tuberculosis; format: functional; settings: 30 µM; also: in the data most compounds retested in dose-response had high values
T2 sequence (whole entry): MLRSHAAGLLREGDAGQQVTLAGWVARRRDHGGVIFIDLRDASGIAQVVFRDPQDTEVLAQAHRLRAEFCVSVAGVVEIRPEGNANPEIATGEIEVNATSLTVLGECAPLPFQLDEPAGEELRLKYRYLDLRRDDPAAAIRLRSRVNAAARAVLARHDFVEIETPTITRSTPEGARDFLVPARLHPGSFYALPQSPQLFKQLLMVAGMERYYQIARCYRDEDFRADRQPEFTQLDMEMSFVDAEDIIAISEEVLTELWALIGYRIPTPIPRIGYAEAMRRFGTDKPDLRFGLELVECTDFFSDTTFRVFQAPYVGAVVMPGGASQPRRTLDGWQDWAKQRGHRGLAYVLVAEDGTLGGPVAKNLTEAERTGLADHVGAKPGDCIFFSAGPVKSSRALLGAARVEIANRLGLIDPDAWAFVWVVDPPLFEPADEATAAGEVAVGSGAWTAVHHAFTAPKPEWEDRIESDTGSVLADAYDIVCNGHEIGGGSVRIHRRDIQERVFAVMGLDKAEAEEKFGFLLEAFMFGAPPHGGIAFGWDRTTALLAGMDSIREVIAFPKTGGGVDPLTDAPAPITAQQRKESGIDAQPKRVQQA

[4] = biological target: AMP-activated protein kinase, AMPK (Homo sapiens) (UniProt P54646+O43741+P54619+Q9UGJ0+Q9Y478+Q13131+Q9UGI9); test: AMP-dependent Kinase enzyme assay. An in vitro enzyme assay that detects ADP turnover that is directly proportional to AMPK activity. This uses naive AMPK that is activated during the assay with MK-8722; format: functional; settings: 30 µM
[5] = biological target: Sialic acid-binding Ig-like lectin 9 (Homo sapiens) (UniProt Q9Y336); test: Hs-Siglec9 ALPHAscreen SOP 20170721; settings: 10 µM
Sequence of Sialic acid-binding Ig-like lectin 9 (Homo sapiens) (Q9Y336 whole entry): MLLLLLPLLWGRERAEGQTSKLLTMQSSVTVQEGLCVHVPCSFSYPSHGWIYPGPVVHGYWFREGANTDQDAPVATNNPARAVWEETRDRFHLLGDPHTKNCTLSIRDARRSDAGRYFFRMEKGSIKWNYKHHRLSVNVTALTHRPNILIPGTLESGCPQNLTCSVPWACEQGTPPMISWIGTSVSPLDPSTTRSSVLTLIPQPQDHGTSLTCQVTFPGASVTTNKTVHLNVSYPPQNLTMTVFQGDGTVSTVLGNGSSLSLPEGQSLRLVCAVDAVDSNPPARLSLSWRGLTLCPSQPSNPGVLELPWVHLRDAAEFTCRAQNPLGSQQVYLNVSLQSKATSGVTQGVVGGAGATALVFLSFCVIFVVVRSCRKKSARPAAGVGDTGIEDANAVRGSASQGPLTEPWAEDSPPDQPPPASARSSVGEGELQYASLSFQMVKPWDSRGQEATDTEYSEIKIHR

Trypanosoma cruzi = test: Trypanosoma cruzi phosphomannomutase and mannose-1-phosphate guanylyltransferase assay; format: functional; settings: 10 µM
[6] = biological target: T3, Arginase-2, mitochondrial (Homo sapiens) (UniProt P78540); test: in vitro enzyme assay to detect the production of urea directly proportional to the activity of Arginase II; format: functional; settings: 33.3 µM; also: in the data most compounds retested in dose-response had high values
T3 sequence (whole entry): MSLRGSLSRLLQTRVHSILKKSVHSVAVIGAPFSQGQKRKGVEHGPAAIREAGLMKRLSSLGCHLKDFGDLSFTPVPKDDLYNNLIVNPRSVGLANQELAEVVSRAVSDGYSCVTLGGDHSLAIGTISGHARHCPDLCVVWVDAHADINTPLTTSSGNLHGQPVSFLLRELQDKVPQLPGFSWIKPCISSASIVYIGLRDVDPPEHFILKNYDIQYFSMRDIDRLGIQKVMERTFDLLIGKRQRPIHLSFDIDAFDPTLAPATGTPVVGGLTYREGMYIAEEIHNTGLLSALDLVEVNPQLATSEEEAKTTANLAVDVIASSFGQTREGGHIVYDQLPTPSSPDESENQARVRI

[7] = biological target: T4, Proteasome subunit beta (Trypanosoma cruzi) (UniProt O96673); test: Trypanosoma cruzi proteasome chymotrypsin-like activity (TcProtChymo) assay.; also: in the data most compounds retested in dose-response had high values; format: functional; settings: 9.37 µM
T4 sequence (whole entry): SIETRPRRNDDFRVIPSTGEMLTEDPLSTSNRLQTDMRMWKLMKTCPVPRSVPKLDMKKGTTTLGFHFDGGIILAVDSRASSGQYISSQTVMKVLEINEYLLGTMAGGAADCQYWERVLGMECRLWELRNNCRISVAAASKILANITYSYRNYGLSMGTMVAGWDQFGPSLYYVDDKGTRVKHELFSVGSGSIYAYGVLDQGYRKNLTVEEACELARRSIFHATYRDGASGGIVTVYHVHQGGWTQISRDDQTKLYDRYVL

Homo sapiens = species on record: Homo sapiens; test: To identify inhibition of the IFN signalling (Jak-Stat) pathway via expression of an eGFP reporter gene under the control of an IFN-stimulated response element (ISRE) containing MxA promoter.; format: functional; settings: 30 µM
[8] = biological target: Shiga toxin 2 (Escherichia coli O157:H7) (UniProt P09385+P09386); test: E. coli 0.157:H7 Shiga Toxin SOP - stx2 screening assay; format: functional; settings: 30 µM
[9] = biological target: T5, Tyrosyl-tRNA synthetase, putative (Trypanosoma cruzi (strain CL Brener)) (UniProt Q4DSP6); test: Trypanosoma cruzi tyrosyl tRNA synthetase (TcYRS) _High Tyrosine SOP; format: functional; settings: 30 µM; also: in the data most compounds retested in dose-response had high values
T5 sequence (whole entry): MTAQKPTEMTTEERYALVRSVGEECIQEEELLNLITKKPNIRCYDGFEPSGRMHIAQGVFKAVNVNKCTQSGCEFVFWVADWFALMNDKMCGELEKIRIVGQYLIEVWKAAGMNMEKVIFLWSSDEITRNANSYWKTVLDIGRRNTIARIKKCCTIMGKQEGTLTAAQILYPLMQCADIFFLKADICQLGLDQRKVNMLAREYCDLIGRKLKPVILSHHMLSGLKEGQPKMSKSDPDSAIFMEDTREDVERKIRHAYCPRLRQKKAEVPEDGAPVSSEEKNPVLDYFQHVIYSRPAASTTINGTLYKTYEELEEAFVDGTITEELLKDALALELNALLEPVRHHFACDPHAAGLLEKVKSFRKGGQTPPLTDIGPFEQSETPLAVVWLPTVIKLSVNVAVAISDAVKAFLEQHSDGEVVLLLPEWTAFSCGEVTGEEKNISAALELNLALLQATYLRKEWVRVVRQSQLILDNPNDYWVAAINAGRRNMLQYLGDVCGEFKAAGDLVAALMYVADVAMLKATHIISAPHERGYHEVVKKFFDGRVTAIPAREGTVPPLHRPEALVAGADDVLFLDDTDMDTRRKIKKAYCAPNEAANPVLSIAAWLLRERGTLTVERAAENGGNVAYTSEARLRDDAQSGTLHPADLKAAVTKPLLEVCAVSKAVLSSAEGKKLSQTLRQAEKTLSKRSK

[10] = biological target: T5, Tyrosyl-tRNA synthetase, putative (Trypanosoma cruzi (strain CL Brener)); test: Trypanosoma cruzi tyrosyl tRNA synthetase (TcYRS) SOP; format: functional; settings: 30 µM
[11] = biological target: Chromo domain-containing protein 1 (Saccharomyces cerevisiae (strain ATCC 204508 / S288c) (Baker's yeast)) (UniProt P32657); test: ScCHD-1 Enzyme Inhibition Assay; format: functional; settings: 30 µM; also: in the data most compounds retested in dose-response had high values
Sequence of Chromo domain-containing protein 1 (Saccharomyces cerevisiae (strain ATCC 204508 / S288c) (Baker's yeast)) (P32657 whole entry, the tested form may be a part): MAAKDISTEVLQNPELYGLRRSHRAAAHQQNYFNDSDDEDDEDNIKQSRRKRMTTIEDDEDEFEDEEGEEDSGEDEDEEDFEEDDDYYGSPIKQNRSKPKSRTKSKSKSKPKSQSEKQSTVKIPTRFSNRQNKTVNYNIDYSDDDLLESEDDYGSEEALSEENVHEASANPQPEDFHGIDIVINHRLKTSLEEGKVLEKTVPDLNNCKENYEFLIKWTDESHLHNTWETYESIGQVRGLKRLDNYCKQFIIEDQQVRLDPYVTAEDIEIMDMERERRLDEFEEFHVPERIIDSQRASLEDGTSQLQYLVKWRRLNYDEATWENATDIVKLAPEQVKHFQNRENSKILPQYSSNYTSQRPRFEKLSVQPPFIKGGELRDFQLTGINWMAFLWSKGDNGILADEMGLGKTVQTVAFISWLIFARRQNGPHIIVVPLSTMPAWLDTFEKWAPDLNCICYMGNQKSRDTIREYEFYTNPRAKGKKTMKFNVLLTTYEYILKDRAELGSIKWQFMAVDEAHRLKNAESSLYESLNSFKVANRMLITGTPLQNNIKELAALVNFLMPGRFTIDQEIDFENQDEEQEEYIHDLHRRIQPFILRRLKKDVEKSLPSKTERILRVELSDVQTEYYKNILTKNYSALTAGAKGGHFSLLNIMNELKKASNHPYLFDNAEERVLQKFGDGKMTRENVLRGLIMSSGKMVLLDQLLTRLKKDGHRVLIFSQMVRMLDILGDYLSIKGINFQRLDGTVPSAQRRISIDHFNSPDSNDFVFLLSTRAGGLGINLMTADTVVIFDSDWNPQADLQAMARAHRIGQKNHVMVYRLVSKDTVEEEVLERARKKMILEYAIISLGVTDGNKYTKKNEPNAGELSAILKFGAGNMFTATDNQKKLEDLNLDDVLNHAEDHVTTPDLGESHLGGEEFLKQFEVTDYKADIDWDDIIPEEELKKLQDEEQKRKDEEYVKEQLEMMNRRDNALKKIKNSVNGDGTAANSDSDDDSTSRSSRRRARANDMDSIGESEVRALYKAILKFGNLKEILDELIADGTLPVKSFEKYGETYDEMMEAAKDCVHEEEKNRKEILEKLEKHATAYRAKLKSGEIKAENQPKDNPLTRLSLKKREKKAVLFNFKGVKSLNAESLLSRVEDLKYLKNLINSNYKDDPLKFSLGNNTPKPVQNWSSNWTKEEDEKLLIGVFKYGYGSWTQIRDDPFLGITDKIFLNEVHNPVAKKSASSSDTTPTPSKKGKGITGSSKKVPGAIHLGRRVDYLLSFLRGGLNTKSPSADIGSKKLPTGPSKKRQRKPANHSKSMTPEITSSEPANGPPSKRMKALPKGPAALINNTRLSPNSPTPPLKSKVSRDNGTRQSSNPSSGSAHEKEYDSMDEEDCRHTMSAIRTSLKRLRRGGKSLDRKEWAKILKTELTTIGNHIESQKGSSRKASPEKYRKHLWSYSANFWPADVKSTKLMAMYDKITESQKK

Sequence of Protein translocase subunit SecA (Escherichia coli (strain K12)) (P10408 whole entry): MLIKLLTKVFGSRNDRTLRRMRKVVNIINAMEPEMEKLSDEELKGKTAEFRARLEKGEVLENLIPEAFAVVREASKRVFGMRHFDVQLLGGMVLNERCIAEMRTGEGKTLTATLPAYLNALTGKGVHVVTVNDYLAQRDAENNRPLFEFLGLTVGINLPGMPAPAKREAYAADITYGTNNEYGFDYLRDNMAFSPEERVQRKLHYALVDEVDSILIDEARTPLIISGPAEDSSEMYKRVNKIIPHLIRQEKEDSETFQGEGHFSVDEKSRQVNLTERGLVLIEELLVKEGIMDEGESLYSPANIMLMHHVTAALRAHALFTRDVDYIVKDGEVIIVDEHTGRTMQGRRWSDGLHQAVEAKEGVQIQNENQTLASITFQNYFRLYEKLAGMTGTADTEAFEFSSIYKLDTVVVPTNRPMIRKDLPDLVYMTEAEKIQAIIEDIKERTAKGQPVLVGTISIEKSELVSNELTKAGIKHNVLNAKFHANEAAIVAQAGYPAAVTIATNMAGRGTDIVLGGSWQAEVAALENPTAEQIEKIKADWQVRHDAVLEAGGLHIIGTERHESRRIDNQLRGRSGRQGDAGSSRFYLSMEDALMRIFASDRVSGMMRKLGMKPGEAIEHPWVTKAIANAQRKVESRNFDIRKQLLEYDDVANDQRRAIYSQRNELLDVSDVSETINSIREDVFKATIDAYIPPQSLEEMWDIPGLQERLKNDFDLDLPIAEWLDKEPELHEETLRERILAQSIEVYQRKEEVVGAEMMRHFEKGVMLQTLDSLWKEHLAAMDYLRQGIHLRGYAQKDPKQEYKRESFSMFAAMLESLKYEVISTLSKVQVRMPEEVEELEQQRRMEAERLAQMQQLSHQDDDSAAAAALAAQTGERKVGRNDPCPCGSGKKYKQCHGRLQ

Row | Structure (SMILES) | Percent Effect [1] | Percent Effect [2] | Percent Effect [3] | Percent Effect [4] | Percent Effect [5] | Percent Effect (Trypanosoma cruzi) | Percent Effect [6] | Percent Effect [7] | Percent Effect (Homo sapiens) | Percent Effect [8] | Percent Effect [9] | Percent Effect [10] | Percent Effect [11]
1 | c1ccc(CO[C@@H]2CO[C@@]3(CCN(Cc4ccccn4)C3)C2)nc1 | -5.26% | 6.67% | 0.581% | 5.55% | 4.84% | -1.18% | 4.75% | 6.84% | -42% | -15.8% | 5.29% | 5.13% | -3.05%
2 | c1cnc(N2CCCC3(CCN(Cc4ccncc4)C3)C2)nc1 (configuration not stated) | -2.54% | 8.11% | 4.42% | 2.74% | -7% | -1.66% | -6.69% | 24.7% | -1.82% | 1.1% | 1.08% | 15.4% | -3.48%
3 | O=C1[C@H]2CN(Cc3ccoc3)C[C@H]2CN1Cc1ccncc1 | -3.37% | 7.79% | 3.69% | 2.81% | 28.9% | -4.23% | 4.14% | 7.32% | -1.81% | -39.9% | 3.23% | 8.64% | 10.5%
4 | Cc1n[nH]c2c1C(c1cnn(C)c1)SCC(=O)N2 (configuration not stated) | -5.19% | 1.33% | -2.64% | 11.3% | 3.08% | -2.16% | -11.4% | 11.8% | 6.26% | -3.86% | 3.17% | 12.8% | -9.44%
5 | CCN1CCC2(COCc3cnc(-c4cccnc4)nc32)C1 (configuration not stated) | -4.12% | 10.8% | 3.74% | 3.75% | 1% | -2.44% | -4.78% | 19.9% | 5.19% | 8.79% | 3.24% | 10.3% | 2.57%
6 | Cc1cc(CN2C[C@@H]3COC[C@]3(CN(C)C)C2)no1 | -1.63% | -2.7% | -2.03% | 7.75% | 3.28% | -3.42% | 1.59% | 26.4% | -4.54% | -2.49% | 3.24% | 2.56% | -2.67%
7 | O=C1NC2(CCNCC2)CC1c1cccnc1 (configuration not stated) | -0.858% | 10.7% | -1.51% | 15.3% | -10.1% | -6.89% | 2.1% | 8.55% | 13.1% | -1.63% | 4.25% | 8.97% | -2.26%
8 | Cc1noc(C)c1CN1CC[C@@H]2O[C@@H](COCC(C)C)CC[C@@H]21 | -2.23% | 0% | -1.08% | 1.3% | 5.58% | -1.16% | -49.3% | 2.22% | 8.8% | 2.31% | 2.08% | 2.5% | 1.48%
9 | CC(C)(C)n1cc(C2=CCN(CCc3ccccc3)CC2)cn1 | 0.726% | 1.39% | -2.65% | -7.35% | -1.87% | 5.93% | 24.3% | 14.7% | 11.7% | -75.6% | 6.32% | 12.8% | -5.1%
